Among the data in PubChem BioAssay (NCATS) are Potency values, retold here.

Inconclusive results are not listed. Where a call stands in place of a potency, no number is given. Activity calls are given as the source filed them. Unless noted, calls follow the shape of the full dose curve.

Sequence of Calcium and integrin-binding protein 1 (Homo sapiens) (Q99828 whole entry, looked up): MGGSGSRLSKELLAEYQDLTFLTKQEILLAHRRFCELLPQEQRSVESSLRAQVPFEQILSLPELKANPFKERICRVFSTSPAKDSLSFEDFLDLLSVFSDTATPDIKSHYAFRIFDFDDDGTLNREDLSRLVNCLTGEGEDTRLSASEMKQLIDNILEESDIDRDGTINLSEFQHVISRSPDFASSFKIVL

One assay concerns the target Calcium and integrin-binding protein 1 (Homo sapiens) (UniProt Q99828). Kind of assay: Primary qHTS for Identification of Calcium Integrin Binding Protein 1 (CIB1) Competitor (AID 1508620; active = well fitted inhibition curve with a large enough effect;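 also: GST tagged CIB1 binding a fluorescein labelled alphaIIb integrin peptide tracer; top concentration of the series differs between compounds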). The following applies: CIB1-GST / FITC-alphaIIb peptide fluorescence polarization; series mostly up to 114 µM. The gist of the method:
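Fluorescence polarization competition: GST-tagged CIB1 (1 uM final) preincubated with compound 15 min at room temperature, then FITC-labelled alphaIIb peptide (100 nM final) added. After 15 min at room temperature, polarization read at Ex 480/Em 540.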
A general note: Quantitative high-throughput screening tests each substance at several concentrations.
On to `CCOc1ccccc1OCCN[C@H](C)Cc1ccc(OC)c(S(N)(=O)=O)c1`, for which the Potency entry was “inactive”.

On to `CCN(CC)CCOC(=O)C(Cc1cccc2ccccc12)CC1CCCO1` (stereo unspecified), for which the Potency result was “inactive”.

On to `CN1CCN(C2=Nc3ccccc3Sc3ccc(Cl)cc32)CC1`, for which the Potency result is “inactive”.

Consider `O=C(CCN1CCN2CCCC2C1)N1c2ccccc2Sc2ccc(Cl)cc21` (stereo unspecified), for which the Potency entry was “inactive”.

In the case of `NC1CCN(c2nc3c(cc2F)c(=O)c(C(=O)O)cn3-c2ccc(F)cc2F)C1` (stereo unspecified), the Potency entry is “inactive”.

For the compound `FC(F)(F)C(F)(F)C(F)(F)C(F)(F)C(F)(F)C(F)(F)C(F)(F)C(F)(F)Br`, the Potency entry is “inactive”.

Turning to `Cc1cc(C)cc(OCC2CNC(=O)O2)c1` (stereo unspecified), the Potency entry was “inactive”.

With `CCOc1ccccc1C(N)=O`, the Potency entry is “inactive”.

For `O=C(Nc1ncc([N+](=O)[O-])s1)c1cccs1`, the Potency entry was “inactive”.

On to `O=C(O)Cc1csc(-c2ccc(Cl)cc2)n1`, for which the Potency entry is “inactive”.

Turning to `CCOC(=O)[C@@](C)(N)Cc1ccc(O)c(O)c1`, the Potency entry was “inactive”.

As for `O=C(Nc1ccc([N+](=O)[O-])cc1)Nc1ccc([N+](=O)[O-])cc1`, the Potency entry is “inactive”.

Regarding `CC(=O)Nc1ccc(CC(=O)O)cc1`, the Potency result was “inactive”.

In the case of `CC(=O)Oc1ccc(C)cc1`, the Potency entry is “inactive”.

Regarding `CCCCNc1ccc(C(=O)OCCOCCOCCOCCOCCOCCOCCOCCOCCOC)cc1`, the Potency result was “inactive”.

Test system in a further assay: not listed separately
Kind of assay: A High-Content qHTS Against Drug Library for the Identification of Small Molecules that Inhibit DYT1 Early Onset Primary Dystonia-Associated Cell Pathology (AID 1645839). To be noted: HEK293 Flp-In EGFP-delE TorsinA, punctate imaging, 48 h; series mostly up to 46.1 µM. The gist of the method:
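Cells were seeded and left for 24 h, then dosed with compound alongside tetracycline induction of mutant EGFP-TorsinA. They were incubated for 48 h, fixed in 4% paraformaldehyde, permeabilized and imaged for mislocalization (%pathology) and cell count.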
For the compound `CCCCNC(=O)NS(=O)(=O)c1ccc(N)cc1`, the Potency result is “inactive”.

For `CCN(CC)CCOC(=O)C1(c2ccccc2)CCCC1`, the Potency result was “inactive”.

Turning to `O=C(O)c1ccc(S(=O)(=O)N(Cl)Cl)cc1`, the Potency entry was “inactive”.

On to `CC(=O)Nc1ccc(OC(=O)c2ccccc2OC(C)=O)cc1`, for which the Potency result was “inactive”.

With `C[N+]12CCC(CC1)C(OC(=O)C(O)(c1ccccc1)c1ccccc1)C2` (stereo unspecified), the Potency entry is “inactive”.

For `COc1cc(NS(=O)(=O)c2ccc(N)cc2)ncn1`, the Potency result was “inactive”.

For the compound `C[C@@H](O)[C@H]1C(=O)N2C(C(=O)O)=C([C@H]3CCCO3)S[C@H]12`, the Potency entry is “inactive”.

Consider `CCCCCCCCOc1ccc(C(=O)c2ccccc2)c(O)c1`, for which the Potency result is “inactive”.

With `CCCc1ncc(C[n+]2ccccc2C)c(N)n1`, the Potency result is “inactive”.

For the compound `CC(=O)N[C@@H](CCC(=O)O)C(=O)O`, the Potency result is “inactive”.

For `CCN1CCN(C(=O)N[C@@H](C(=O)N[C@@H]2C(=O)N3C(C(=O)O)=C(CSc4nnnn4C)CS[C@H]23)c2ccc(O)cc2)C(=O)C1=O`, the Potency result is “inactive”.

For `N#CCC(=O)NN`, the Potency entry was “inactive”.

`CC(C)Nc1cccnc1N1CCN(C(=O)c2cc3cc(NS(C)(=O)=O)ccc3[nH]2)CC1`: the Potency result is “inactive”.

Turning to `Cc1ccc(S(=O)(=O)NC(=O)NC2CCCC2)cc1`, the Potency entry was “inactive”.

Turning to `Nc1ccc(C(=O)NCC(=O)O)cc1`, the Potency entry is “inactive”.

In the case of `O=[N+]([O-])c1ccc(/C=N\O)o1`, the Potency result is “inactive”.

Consider `CCCN(CCC)S(=O)(=O)c1ccc(C(=O)O)cc1`, for which the Potency result was “inactive”.

Consider `O=C(O)P(=O)(O)O`, for which the Potency entry was “inactive”.

With `CC1CCc2c(N3CCC(O)CC3)c(F)cc3c(=O)c(C(=O)O)cn1c23` (stereo unspecified), the Potency result is “inactive”.

As to `C/C=C/c1ccc(O)c(OC)c1`, the Potency entry was “inactive”.

Turning to `Cc1cccc(C)c1NC(=O)c1ccccc1C(=O)O`, the Potency result is “inactive”.

Turning to `CCOc1ccccc1OCCN[C@H](C)Cc1ccc(OC)c(S(N)(=O)=O)c1`, the Potency entry was “inactive”.

As to `CCN(CC)CCOC(=O)C(Cc1cccc2ccccc12)CC1CCCO1` (stereo unspecified), the Potency entry is “inactive”.

For the compound `CN1CCN(C2=Nc3ccccc3Sc3ccc(Cl)cc32)CC1`, the Potency result is “inactive”.

`O=C(CCN1CCN2CCCC2C1)N1c2ccccc2Sc2ccc(Cl)cc21` (stereo unspecified): the Potency entry is “inactive”.

Turning to `NC1CCN(c2nc3c(cc2F)c(=O)c(C(=O)O)cn3-c2ccc(F)cc2F)C1` (stereo unspecified), the Potency result is “inactive”.

On to `FC(F)(F)C(F)(F)C(F)(F)C(F)(F)C(F)(F)C(F)(F)C(F)(F)C(F)(F)Br`, for which the Potency result is “inactive”.

Take `Cc1cc(C)cc(OCC2CNC(=O)O2)c1` (stereo unspecified): the Potency entry is “inactive”.

Regarding `CCOc1ccccc1C(N)=O`, the Potency result is “inactive”.

Consider `O=C(Nc1ncc([N+](=O)[O-])s1)c1cccs1`, for which the Potency result is “inactive”.

As to `O=C(O)Cc1csc(-c2ccc(Cl)cc2)n1`, the Potency entry is “inactive”.

Turning to `CCOC(=O)[C@@](C)(N)Cc1ccc(O)c(O)c1`, the Potency result was “inactive”.

Regarding `O=C(Nc1ccc([N+](=O)[O-])cc1)Nc1ccc([N+](=O)[O-])cc1`, the Potency result is “inactive”.

As for `CC(=O)Nc1ccc(CC(=O)O)cc1`, the Potency entry was “inactive”.

Take `CC(=O)Oc1ccc(C)cc1`: the Potency result is “inactive”.

For the compound `CCCCNc1ccc(C(=O)OCCOCCOCCOCCOCCOCCOCCOCCOCCOC)cc1`, the Potency entry is “inactive”.
